Sampled rows, rich in hits. Any-hit rate of the full collection: about 4.2%.
ClpP mod: qHTS Assay for Activators of ClpP | purified B. subtilis ClpP, FRET peptide cleavage, 20 min | Potency, µM (top dose mostly 57.5 µM) | actives 1.9% (n = 340,000) | AID 651965, 2013; active = well fitted falling curve with a large enough effect; inconclusive = small, poorly fitted or top-dose-only effect; inactive = no such curve, though single readings can be large or run the other way; also: the source files actives as falling curves though it sought activators and does not explain the sign; nearly all actives have a fitted effect of over 65% in size
Target sequence (P80244 whole entry, looked up): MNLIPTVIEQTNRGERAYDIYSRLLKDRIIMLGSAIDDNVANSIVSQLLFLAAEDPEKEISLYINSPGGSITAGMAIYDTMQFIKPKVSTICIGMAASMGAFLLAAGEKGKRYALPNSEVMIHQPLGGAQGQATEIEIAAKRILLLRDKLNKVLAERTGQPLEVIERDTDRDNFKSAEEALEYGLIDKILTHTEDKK
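Purified B. subtilis ClpP, 10 microg/mL final in Tris/HCl pH8 with KCl, BSA, glycerol and Tween-20, cleaved an Abz/nitrotyrosine-quenched decapeptide. Fluorescence (ex 320, em 430) was read at 0 and 20 min at room temperature. Delta was normalized to 5.8 microM ADEP and DMSO/no-enzyme controls.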
Sfp inh: blocks B. subtilis Sfp PPTase activity. Biochemical Sfp PPTase activity, qHTS. actives 3.5% (n = 310,000). Potency, µM, most hits filed as inhibitors. Q9F4F7;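 also: the enzyme is Sfp with the accession as filed and its product quenches rhodamine fluorescence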
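Reaction rates are the 30-min fluorescence difference (ex 525, em 598 nm) in wells containing 15 nM Sfp, 5 uM rhodamine-CoA and 12.5 uM BHQ-2-YbbR at pH 7.6 with 10 mM MgCl2.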
uPA surface inh: cell surface uPA generation inhibition. cell surface uPA generation assay, qHTS. Potency, µM (highest dose often 38.3 µM), hits mostly inhibitors. actives 0.31% (n = 330,000). AID 540303; active = well fitted inhibition curve with a large enough effect; inconclusive = small, poorly fitted or top-dose-only effect; inactive = no such curve, though single readings can be large or run the other way; tested in mouse RAW 264.7 cells; also: nearly all actives have a fitted effect of over 55% in size
TCR act: activates T cell receptor signaling; AID 504894; primary human leukocytes, anti-CD3, IL-2 HTRF, 48 h; 330,000 tested, under 10 active; Potency, µM (doses to about 9.22 µM), usual class: activators
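Human primary leukocytes + a-CD3 beads + cpd, 48 hr; IL-2 in supernatant by HTRF (ex 320nm / em 665nm). No co-stimulatory signal supplied.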
Of the large screens only hits and unclear results are named; the others gave an inactive call. Unless noted, calls follow the shape of the dose curve; as a rule, active = well fitted curve in the direction sought with a large enough effect; inconclusive = small, poorly fitted or top-dose-only effect, or another doubt; inactive = no such curve, though single readings can be large; an effect the other way counts as inactive or inconclusive.

C/C(=N\NC(=O)Cc1cccn1C)c1ccco1	none (no result: ClpP mod)
COc1ccc(-c2cc(C(F)F)n3ncc(C(=O)NCC4CCCO4)c3n2)cc1 (stereo not given)	ClpP mod 22µM
Cc1ccc(/C=N\NC(=O)Cc2cccn2C)o1	Sfp inh 40µM (no result: ClpP mod)
O=c1[nH]c2cc3c(cc2cc1CN(Cc1cccnc1)Cc1nnnn1Cc1ccco1)OCCO3	ClpP mod 14.1µM, Sfp inh 15.8µM (no result: uPA surface inh, TCR act)
COc1ccc(CNC(=O)Nc2cccc3ccccc23)cc1	ClpP mod 32µM, Sfp inh inconclusive
COC(=O)CSc1nc(-c2cccs2)ccc1C#N	ClpP mod 6.31µM, Sfp inh 39.8µM (no result: uPA surface inh)
O=C(O)CCc1ccc(-c2ccc(Br)cc2)n1Cc1ccco1	none (no result: TCR act)
COC(=O)COc1ccc(NC(=O)C(c2ccccc2)c2ccccc2)cc1	none
Cc1ccc(-c2nnc3ccccc3c2C(=O)Nc2cccc(Cl)c2)cc1	none (no result: Sfp inh, uPA surface inh, TCR act)
Cc1ccc(C(=O)c2c(C)oc3c2C(=O)C(=O)c2ccccc2-3)cc1	Sfp inh 50µM
Cc1cc(NC(=O)CN2CCCCCCC2)no1	none (no result: TCR act)
O=C(NC1CCCCC1)N(CCN1CCOCC1)Cc1cc2cc3c(cc2[nH]c1=O)OCCO3	ClpP mod 35µM (no result: uPA surface inh)
CCOC(=O)c1sc(NC(=O)C(C)(C)C)cc1C	uPA surface inh 11µM
COc1ccc(C(=O)N/N=C/c2ccc3cccc(OCc4ccccc4)c3n2)cc1	ClpP mod 3.16µM, Sfp inh inconclusive
O=C(Nc1ccc(F)c(Cl)c1)N1CCN2CCCCC2C1 (stereo not given)	none (no result: Sfp inh, uPA surface inh, TCR act)
CSc1ccccc1NC(=O)CN(C)Cc1cccc(Cl)c1	Sfp inh 32µM (no result: ClpP mod)
CCOc1cccc(C2C=C(c3ccc4c(c3)OCO4)NC(c3ccc(Br)cc3)N2)c1O (stereo not given)	none (no result: Sfp inh, uPA surface inh, TCR act)
COc1ccc(NC(=O)c2c(NC(=O)Cc3ccccc3)sc3c2CCCC3)cc1	ClpP mod 28µM (no result: Sfp inh, uPA surface inh, TCR act)
COC(=O)/C=C/c1ccccc1S(=O)(=O)NC(C)C	none (no result: Sfp inh, uPA surface inh, TCR act)
O=C(CN1CCN(c2ccc(O)cc2)CC1)Nc1cc(S(=O)(=O)N2CCCCC2)ccc1Cl	Sfp inh 56.2µM (no result: ClpP mod)
O=C(CSc1nccn1Cc1ccc(F)cc1)NCc1ccco1	none (no result: Sfp inh, uPA surface inh, TCR act)
CCCNC(=O)CCC(=O)N1Cc2cccc(OC)c2Oc2ncccc21	none (no result: Sfp inh, uPA surface inh, TCR act)
CCc1nnc(N2C(=O)c3cccc4cccc(c34)C2=O)s1	ClpP mod 15.8µM
Cc1cccc(NC(=O)Cn2c(SCC(=O)NCc3ccccc3)nc3ccccc32)c1C	none (no result: Sfp inh, uPA surface inh, TCR act)
COC(=O)CSC1=C(C#N)C(c2ccc(C)cc2)C2=C(CCCC2=O)N1 (stereo not given)	Sfp inh 56µM
Cc1cc(C(=O)O)ccc1-c1ccc(/C=C2\NC(=O)N(Cc3ccccc3Cl)C2=O)o1	Sfp inh 12.6µM (no result: ClpP mod)
O=C(O)C1C2C=CC(O2)C1C(=O)NCc1ccc2c(c1)OCO2 (stereo not given)	none
CCOc1ccc(C2C3=C(CCCC3=O)Nc3ccc4ncccc4c32)cc1 (stereo not given)	none
COc1ccc(-c2nc(C(=O)O)cs2)cc1OC	none (no result: ClpP mod)
CC(C)NC(=O)CC(c1ccccc1)c1cc(Br)ccc1O (stereo not given)	Sfp inh 100µM (no result: uPA surface inh)
CCN(CC)C(=O)c1ccc(Oc2ccc([N+](=O)[O-])cc2Cl)cc1	none (no result: ClpP mod)
CC1=C(C(=O)Nc2ccc(C)cc2C)C(c2cc(Br)ccc2F)n2ncc(C(=O)Nc3ccc(C)cc3)c2N1 (stereo not given)	ClpP mod 20µM (no result: Sfp inh, uPA surface inh, TCR act)
O=C(Cc1cc(=O)[nH][nH]1)N/N=C/c1c(F)cccc1Cl	none
COc1ccc(NC(=O)CSc2sc3c(O)cc(=O)[nH]c3c2C#N)c(OC)c1	Sfp inh inconclusive (no result: ClpP mod)
Cc1ccc(-c2ccc(CCC(=O)O)n2CC(=O)O)cc1	ClpP mod inconclusive, Sfp inh 71µM (no result: TCR act)
COc1cccc(NC(=O)Nc2nccc(C)n2)c1	uPA surface inh 2.51µM
CC(C)COc1ccccc1C1CC(=O)Nc2cc3c(cc21)OCO3 (stereo not given)	none (no result: Sfp inh, uPA surface inh, TCR act)
CN(Cc1ncc[nH]1)Cc1cn(-c2ccccc2)nc1-c1ccc2c(c1)OCO2	none
COc1ccc(-c2nc(C#N)c(N3CCCCCC3)o2)cc1	Sfp inh inconclusive
Oc1c(Cl)cc(Cl)c2c1NCCC2	Sfp inh 16µM
Cc1nc(NS(=O)(=O)c2ccc(N)cc2)nc(C)c1Br	none (no result: ClpP mod, uPA surface inh, TCR act)
O=C1CCCN1CCCN1CC(C(=O)N(CCO)Cc2ccccc2)CCC1=O (stereo not given)	ClpP mod 32µM
O=C(O)CCSc1ccccn1	Sfp inh 50µM (no result: ClpP mod)
CC(=O)c1ccc(NC(=O)CSc2nnc(-c3ccco3)c(-c3ccco3)n2)cc1	Sfp inh 8.91µM (no result: ClpP mod)
O=C(NCC1CCCO1)C1CCCN1C(=O)NC1CCCCC1 (stereo not given)	none
COC(=O)/C=c1\sc2ncnn2c1=O	ClpP mod inconclusive, Sfp inh 10µM
COc1cc(C2c3c(oc4ccccc4c3=O)C(=O)N2c2nnc(C(C)C)s2)cc(OC)c1OC (stereo not given)	none (no result: Sfp inh, uPA surface inh, TCR act)
NC1=NC(S)C2N=CN=C2N1 (stereo not given)	Sfp inh 56.2µM (no result: ClpP mod, uPA surface inh, TCR act)
CN1C(=O)C2C(c3ccc(N(C)C)cc3)=NN(Cc3ccccc3)C2C1=O (stereo not given)	none (no result: ClpP mod)
Cc1oc2c(CN3CCOCC3)c(O)ccc2c(=O)c1-c1ccc(Br)cc1	ClpP mod 14.1µM
Cc1ccc(O)c(-c2cc(-c3ccc(F)cc3)no2)c1	uPA surface inh 10µM
COC(=O)CCSc1nc(N2CCOCC2)c2c(c1C#N)CC(C)(C)OC2	Sfp inh 79µM (no result: ClpP mod)
COC(=O)c1ccccc1NC(=O)c1ccc(CN2CC(=O)N3CCCCC3C2=O)cc1 (stereo not given)	none (no result: Sfp inh, uPA surface inh, TCR act)
CC(C)Cc1nc(S(=O)(=O)c2ccc(Cl)cc2)c(N2CCOCC2)o1	Sfp inh 39.8µM
Oc1ccc(/C=N/NC(=S)NCc2ccco2)cc1	none
Cc1ccc(C(=O)Oc2cc(-c3ccccc3)no2)cc1	none
CC(=O)c1ccc(NC(=O)c2ccc3nc(-c4ccco4)c(-c4ccco4)nc3c2)cc1	Sfp inh 12.6µM
CCN(CC)CCN(Cc1cc2cc3c(cc2[nH]c1=O)OCCO3)C(=O)NC1CCCCC1	ClpP mod 25µM
COCC(C)n1c(SCC(=O)N2CCc3ccccc3C2)nc2ccccc2c1=O (stereo not given)	ClpP mod 13µM
O=C(CSc1nc2c([nH]c3ccccc32)c(=O)n1-c1ccc(F)cc1)Nc1ccc2c(c1)OCCO2	ClpP mod 22µM (no result: Sfp inh, uPA surface inh, TCR act)
Cc1cccc(OCC(=O)Nc2ccc(-c3nc4cc(C)ccc4o3)c(O)c2)c1	none (no result: Sfp inh, uPA surface inh, TCR act)
Cc1ccc(-c2ccc(CCC(=O)O)n2CC2CCCO2)cc1 (stereo not given)	ClpP mod 25µM (no result: uPA surface inh)
CCc1nc2ccc(C(=O)NC(C)(C)C)cn2c1N(CC)Cc1cccc(Br)c1	none (no result: Sfp inh, uPA surface inh, TCR act)
Cc1cc2oc(=O)cc(COC(=O)c3n[nH]c4ccccc34)c2cc1C	none
Cc1ccc(C)c(N2CCN(C(=O)c3cc(S(=O)(=O)N4CCCC4)c[nH]3)CC2)c1	none (no result: Sfp inh, uPA surface inh, TCR act)
CC(=O)C1=C(C)NC(SCC(=O)c2ccc(Cl)cc2Cl)=C(C#N)C1c1ccco1 (stereo not given)	Sfp inh 45µM, uPA surface inh inconclusive

Assay outcomes: PubChem, National Center for Advancing Translational Sciences (NCATS)
